Results reported in PubChem BioAssay AID1209 (Sanford-Burnham Center for Chemical Genomics, 2008).
Among all 190,000 compounds or so, about 810 (0.43%) were called active. Cut-off read from the data, not from the text of the source: active = inhibition above about 50%; inactive = the rest. The entries come from a sample that favours actives as a whole.

Biological target: Mannose-6-phosphate isomerase (Homo sapiens) (UniProt P34949)
Assay: inhibitors of human PMI, primary screen, biochemical, fluorescence intensity, coupled assay (AID 1209);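 note: plate controls were DMSO vehicle for no effect and wells lacking substrate for full effect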
Settings: purified PMI enzyme, at 20 µM, hits give high values

Sequence of Mannose-6-phosphate isomerase (Homo sapiens) (P34949 whole entry, looked up): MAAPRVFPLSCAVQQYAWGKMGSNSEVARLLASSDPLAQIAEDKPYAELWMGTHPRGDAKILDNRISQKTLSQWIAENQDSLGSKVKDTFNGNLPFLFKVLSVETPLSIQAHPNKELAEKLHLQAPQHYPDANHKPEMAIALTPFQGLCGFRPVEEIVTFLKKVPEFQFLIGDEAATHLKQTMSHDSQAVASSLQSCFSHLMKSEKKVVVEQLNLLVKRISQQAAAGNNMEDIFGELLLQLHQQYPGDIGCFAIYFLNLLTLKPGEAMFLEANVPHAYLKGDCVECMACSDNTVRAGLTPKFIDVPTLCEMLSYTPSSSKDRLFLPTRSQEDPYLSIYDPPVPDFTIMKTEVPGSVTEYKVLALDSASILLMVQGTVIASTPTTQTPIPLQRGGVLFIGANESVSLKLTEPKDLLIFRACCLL

inhibition, active:
O=[N+]([O-])c1ccc(Cl)c(/C=N/NC(=S)Nc2ccccc2)c1 66.2%, COc1ccc(N2CCC(CNC(=O)Nc3ccccc3)C2)cc1 (centres undefined) 74.5%, Cc1sc(NC(=S)NC(=O)c2ccco2)c(C(N)=O)c1C 50.4%, Oc1c(C(c2ccccn2)N2CCOCC2)ccc2cccnc12 (centres undefined) 60.9%, CCNc1nc2[nH]c(=O)c3c(c2s1)OC(N)=C(C#N)C3c1ccc(C)cc1 (centres undefined) 54.6%, Oc1ccc(F)c2cccnc12 50.9%, C[C@](N)(Cc1ccc(O)c(O)c1)C(=O)O 57.7%, C[N+]1=C(/C=C/Nc2ccccc2Cl)C(C)(C)c2ccccc21 78.4%, CCOc1c(O)ccc(/C=C2\SC(=S)NC2=O)c1[N+](=O)[O-] 55.7%, CN=c1scc(-c2ccccc2F)n1/N=C/c1ccc(O)c(O)c1O 70.6%, CC(=O)Nc1ccc(S(=O)(=O)Nc2ccc(C)c([N+](=O)[O-])c2)cc1 114%, O=[N+]([O-])c1ccc2c(c1)[nH]c(=S)n2-c1ccccc1 58.6%, CCOC(=O)N1CCN(c2cc(NCCO)c([N+](=O)[O-])c3nonc23)CC1 56.2%, O=C(/C=C/c1ccc(O)c(O)c1)c1ccc(S(=O)(=O)N2CCCCCC2)cc1 66%, Cc1ccc(NC(=S)N(CCCN2CCC(C)CC2)Cc2ccco2)cc1 81.3%, Cc1c(C(=O)O)c(C(=O)O)nc2ccc(N3CCOCC3)cc12 56.4%, COc1ccc(N(C)C(=S)Nc2ccc3nc(C)c(C)nc3c2)cc1 53.7%

inhibition, inactive:
N#CC1=C2SCN(Cc3ccco3)CN2C(=O)CC1c1c(F)cccc1Cl (centres undefined) -3.1%, CC1CCC/C(=C\Nc2ccc3c(c2)OCO3)C1=O (centres undefined) 8.9%, O=C(/C(=N/N=C/c1ccc(O)c(O)c1)c1ccccc1)c1ccccc1 30.7%, O=C(O[C@@H]1OC2COC(=O)c3cc(O)c(O)c(O)c3-c3c(cc(O)c(O)c3O)C(=O)O[C@@H]([C@H]1O)[C@@H]2O)c1cc(O)c(O)c(O)c1 49.1%, O=c1[nH]c(CSc2nnc(COc3ccccc3)n2-c2ccccc2)nc2ccccc12 -3.6%, CN(C)c1ccc(/C=N/NC(=O)c2nonc2N)cc1[N+](=O)[O-] 12.7%, O=C(c1ccco1)N1CCN(c2nc(-c3ccc(F)cc3)cs2)CC1 5.4%, COc1cc2nc(NC(=O)c3ccc(Cl)cc3)[nH]c(=O)c2cc1OC 25.5%, COc1ccc(NS(=O)(=O)c2cccc3nonc23)c(OC)c1 -1.3%, Cc1ccc2c(c1)/C(=N/N1C(=O)c3ccccc3C1=O)C(=O)N2 -2.2%, CC(=O)N(NC(=O)c1ccc(C)cc1)C1CC(=O)N(c2ccccc2Cl)C1=O (centres undefined) -5.8%, CCOC(=O)c1sc(NC(=O)CSc2n[nH]c(-c3ccc(Cl)cc3Cl)n2)c(C#N)c1C 25.2%, Fc1ccc(-c2nn3c(C4COc5ccccc5O4)nnc3s2)cc1 (centres undefined) 7.6%, COc1ccc2ccccc2c1C1CC(=O)N2CN(Cc3ccco3)CSC2=C1C#N (centres undefined) 46.4%, O=C(Nc1nccs1)NC1CCCCC1 -3%, CCN(C(=O)c1ccnn1C)c1ccccc1 -6.3%, CCc1ccc(OCC(=O)NC(C)(C)C)cc1 2.4%, COc1ccc(C2CC(C(F)(F)F)n3nc(C(=O)NCCCn4ccnc4)cc3N2)cc1OC (centres undefined) 41.3%, NC(=S)Nc1cccc2cc3ccccc3cc12 -8.8%, CC1(C)OC(=O)C(=Cc2ccc(-c3ccc(Cl)c(C(=O)O)c3)o2)C(=O)O1 -12.1%, C/C(=C\C(=O)O)C(=O)Nc1nccs1 -3.3%, CCOC(=O)c1c(C)oc2c1c(C(c1cccnc1)N1CCCCC1)c(O)c1ccccc12 (centres undefined) 28.2%, COc1ccc(NC(=S)N(Cc2cccc(Br)c2)CC2CCC(C(=O)O)CC2)cc1 (centres undefined) -6.9%, O=C(N/N=C/C(c1ccccc1)c1ccccc1)c1ccccc1F -8.5%, COc1ccc(/C=N/NC(=O)c2nc(-c3ccccc3)n(-c3ccccc3)n2)cc1 17%, Oc1c(Cl)cc(Cl)c2cccnc12 21.3%, O=C(COc1ccc(Cl)cc1)NCc1nnc(SCC(=O)N2CCCCCC2)o1 3.1%, CCC(=O)NC(c1cccs1)c1ccc2cccnc2c1O (centres undefined) 33.8%, CC(/C=C/c1ccccc1)NC(N)=O (centres undefined) -3.3%, Cc1ccsc1/C=C/C(=O)O -2.7%, O=[N+]([O-])c1ccc(Cc2ccncc2)cc1 1.8%, CCCCN(C(=O)c1ccc(S(=O)(=O)N(C)C)cc1)c1nc2ccccc2s1 11.7%, CCc1sc(C(=O)Nc2ccsc2C(=O)OC)cc1Br -4.6%, COc1ccc(OC)c(NC(=O)c2cc3c(=O)n4ccccc4nc3n2C)c1 -10.9%, Cc1cc(C)cc(NC(=S)N2CCN(c3ccc(F)cc3)CC2)c1 10%, O=C(CC1CCCCC1)OCn1nnc2ccccc2c1=O -0.7%, CN1CCN(Cc2cc(COCc3ccccc3)c3cccnc3c2O)CC1 43.5%, Cc1ccc(-c2nnc(SCC(=O)N/N=C/c3ccccc3C(=O)O)n2-c2ccccc2)cc1 -2.4%, CN(C)c1cccc(C(=O)NCC2CCCO2)c1 (centres undefined) 9.2%, C=CCNc1nc(N2CCOCC2)c(C#N)c2c1CN(C)CC2 9.5%, O=C(NC(=S)Nc1cccc2cnccc12)c1ccccc1 22.7%, COc1cccc(C(c2sc3nc(C)nn3c2O)N2CCC3(CC2)OCCO3)c1 (centres undefined) 5.1%, C/C(=N\N=C(N)N)c1cccc(Cl)c1 11.7%, C=CCn1c(SCc2ccccc2)nnc1-c1cccnc1 1.3%, C=CCOC(=O)C1=C(C)NC(=S)NC1/C=C/c1ccccc1 (centres undefined) 2.3%, COc1nc(N2CCCCCC2)nc(N2CCCCCC2)n1 2.3%, CC(=O)Nc1c(O)c2ccccc2[nH]c1=O 20.2%, Cc1ccccc1-c1cc(C(=O)Nc2sc(C)c(C)c2C(N)=O)c2ccccc2n1 19.7%, C/C(=N\NC(N)=S)C1C2C3CC4C5CC(C42)C1C53 (centres undefined) 0.3%, Nc1nc2c(s1)COc1ccccc1-2 12.7%, O=C(CCN1CCC(c2ccccc2)C1)c1ccc2c(c1)OCCO2 (centres undefined) 47.6%, CCOc1ccc(-c2noc(CCC(N)=O)n2)cc1OCC -7.6%, CCN(CC)C(=S)SCC(=O)c1ccccc1 5.8%, CCc1c(C(C)S(=O)(=O)c2ccccc2)[nH]c(=O)n1CC (centres undefined) -38%, COC(=O)c1ccc(C)c(NC(=O)CCc2ccc(OC)cc2)c1 11.9%, CCN(CC)c1cc(NCCO)c([N+](=O)[O-])c2nonc12 37.9%, Cc1cc(C)n2cc(CSc3ccccn3)nc2n1 -5.1%, CC(C)CCOc1ccc(C(=O)O)cc1 7.9%, O=C(O)c1ccc(Nc2ncnc3c2cnn3Cc2ccccc2)cc1 7.1%, COc1ccc(C)cc1NC(=O)c1nnn(CCc2ccccc2)c1N 8.1%, O=C(OCc1cnc(Cl)s1)c1cccc(Cl)c1 10.3%, COc1cc(N)c(Cl)cc1Cl -7.9%, COc1ccc(NC(=O)c2ccc3nc[nH]c3c2)c(OC)c1 8.4%, CCOc1cc(-c2nc(-c3ccccc3)c(-c3cc([N+](=O)[O-])ccc3C)[nH]2)ccc1O 14.4%, COc1ccc(/C(N)=N/OC(=O)CSc2ccc(C)cc2)cc1OC 14.6%, O=C(/C=C/c1ccc(S(=O)(=O)N2CCOCC2)cc1)NC(=S)NCCCn1ccnc1 -0.5%, Cc1nnc(Sc2cc(NCCCO)c([N+](=O)[O-])c3nonc23)s1 31.1%, O=C(N/N=C/c1coc2ccccc2c1=O)c1ccccc1Br -7.2%, CCOC(=O)c1nn(-c2ccc(F)cc2)c(=O)c2c(N)scc12 40.7%, CC(C)(C)c1ccc(C(=O)CSc2n[nH]c(=O)[nH]c2=O)cc1 -4.4%, CC(=O)Nc1ccc(S(=O)(=O)N2CC3(C)CC2CC(C)(C)C3)cc1 (centres undefined) 12.4%, COC(=O)c1ccc(C(=O)OC)c(NC(=O)C(C)(C)C)c1 -4.3%, COC(=O)C1CCN(C(=O)c2ccc(SC)cc2OC)CC1 6.4%, O=C(c1cnn(-c2ccccc2)c1)c1ccccc1O 19.7%, O=C(NCc1ccco1)c1cnn2c1NC(c1ccc(Br)cc1)CC2C(F)(F)F (centres undefined) 27%, CC1=CC(=O)C(C(C)C)=CC1=NC(=O)c1ccc(C)cc1 46.6%, CN1CCN(C(c2cccnc2)c2ccc3cccnc3c2O)CC1 (centres undefined) 39.6%, Cc1cccc(-n2c3nc(=O)[nH]c(=O)c-3cc3c(C)nn(-c4ccccc4)c32)c1 6.4%, CN(Cc1nc2ccccc2c(=O)[nH]1)CC(O)COCc1ccco1 (centres undefined) 11.4%, O=c1[nH]c(-c2ccc(F)cc2)nc2c1sc(=S)n2-c1ccccc1 -0.9%, CCc1nnc(NC(=O)c2ccc(S(=O)(=O)N3CCN(Cc4ccccc4)CC3)cc2)s1 -1.5%, Cc1cccc(Nc2c([N+](=O)[O-])c(=O)n(C)c3ccccc23)c1 2.7%, Cc1cccc(S(=O)(=O)Nc2cccc3c2C(=O)c2ccccc2-3)c1 10.6%, O=C1NN=C(c2ccccc2)CC1c1ccc(Cl)cc1Cl (centres undefined) 4.2%, CCn1c(SCC(=O)c2ccc(CNC(C)=O)o2)nnc1-c1cccs1 -9%, CCc1onc(C)c1C(=O)O -13.1%, O=C(O)c1cc2c(ccc3ccccc32)o1 4.1%
